Screening results as filed in PubChem BioAssay.
ALOX15B inhib – qHTS Assay for Inhibitors of 15-hLO-2 (15-human lipoxygenase 2) | 110,000 compounds, 0.56% hits | Polyunsaturated fatty acid lipoxygenase ALOX15B (Homo sapiens), O15296 | Potency, µM (doses to about 57.1 µM), for inactives: top-dose activity change, negative = inhibition, actives largely listed as inhibitors | purified 15hLO-2, xylenol orange hydroperoxide absorbance; further: on the % scale 0 is the no-effect control and ±100 the full control effect; nearly all actives have a fitted effect of over 60% in size
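Purified human 15hLO-2 (50 nM final) preincubated with compounds 15 min at room temperature in 25 mM Hepes pH 7.5, 0.01% Triton X-100, then 45 uM arachidonic acid added for 90 min; hydroperoxide detected via ferrous/xylenol orange, 573/405 nm absorbance ratio.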
Casp7 inh – qHTS Assay for Allosteric/Competitive Inhibitors of Caspase-7; P55210; recombinant caspase-7, Ac-DEVD-AFC fluorescence rate; Potency, µM (doses to about 57.5 µM), without a hit: at the top dose activity change, negative = inhibition, most hits filed as inhibitors; 75,000 compounds, 0.02% hits; AID 889, 2007; active means well fitted inhibition curve with a large enough effect in the main read-out, with a control signal flat, not every such curve was filed as active; inconclusive means small, poorly fitted or top-dose-only effect, or a change in a side signal; further: % of control where 0% means no effect
15-hLO inh – qHTS Assay for Inhibitors of 15-hLO (15-human lipoxygenase) | AID 887, 2007 | 74,000 compounds, 1.4% hits | Polyunsaturated fatty acid lipoxygenase ALOX15 (Homo sapiens), P16050 | Potency, µM (doses to about 57.1 µM), for the others: at the highest dose activity change, negative = inhibition, hits mostly inhibitors | purified 15hLO-1, xylenol orange hydroperoxide absorbance; further: on the % scale 0 is the no-effect control and ±100 the full control effect; nearly all actives have a fitted effect of over 55% in size
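Inhibition is scored from a chromogenic endpoint. After 15 min enzyme-compound contact, arachidonic acid (50 uM final) reacts 6 min with 40 nM 15hLO-1 at room temperature, then Fe-XO reagent is added for 30 min and absorbance ratio recorded.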
USP2a inhib – qHTS Assay for Inhibitors of Ubiquitin-specific Protease USP2a; Ubiquitin carboxyl-terminal hydrolase 2 (Homo sapiens), O75604; USP2a enzymatic assay, qHTS inhibition; Potency, µM (highest dose often 38.3 µM), without a hit: at the highest dose activity change, negative = inhibition, usual class: inhibitors; 60,000 compounds, 0.1% hits; AID 927, 2007; further: nearly all actives have a fitted effect of over 60% in size
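Inhibition is measured in a cell-free coupled assay with 20 nM USP2 core, 20 nM Ub-PLA2 and 20 uM NBD C6-HPC, 2.5 h incubation. Activity normalized to NEM control.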
Casp1 inh – qHTS Assay for Allosteric/Competitive Inhibitors of Caspase-1. 75,000 compounds, 0.03% hits. Potency, µM (doses to about 57.5 µM), inactives show at the top dose activity change, negative = inhibition, actives largely listed as inhibitors. AID 900, 2007. Caspase-1 enzyme, Ac-WEHD-AFC fluorogenic rate;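 further: plate controls were vehicle for no effect and no substrate for full effect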
An asterisk follows results filed as active; ? = inconclusive; . = no result shown; [ ] = remark or other dose. This excerpt belongs to a sample that is enriched for hits. Unless noted, the call rests on the fitted dose curve; in most records, active means well fitted curve in the direction sought with a large enough effect; inconclusive means small, poorly fitted or top-dose-only effect, or another doubt; inactive means no such curve, though single readings can be large; an effect the other way counts as inactive or inconclusive. Potency means the concentration at half of the fitted maximal effect.

SMILES	ALOX15B inhib	Casp7 inh	15-hLO inh	USP2a inhib	Casp1 inh
CCOc1cc(/C=C2\C(=O)N(c3ccc(C(N)=O)cc3)N=C2C)ccc1OC(=O)c1cccs1	5µM*	.	.	.	.
O=C1NCCCc2c1oc1ccc(O)cc21	?	0%	2%	-4%	-1%
Nc1nc2c(cnn2CCc2ccccc2)c2nc(-c3ccco3)nn12	-17%	-4%	20µM*	.	0%
C[C@@H]1c2cccc(O)c2C(O)=C2C(=O)[C@@]3(O)C(O)=C(C(N)=O)C(=O)[C@@H](N(C)C)[C@@H]3[C@@H](O)[C@@H]21	6%[25.6 µM]	-5%[25.7 µM]	12%[25.6 µM]	16µM*	-6%[25.7 µM]
CCS(=O)(=O)NCc1ccc2[nH]c3c(c2c1)CCCC3	-7%	?	0.4µM*	34%	.
CC(=O)N1c2ccccc2NC2=C(C(=O)CCC2)C1c1ccc(F)cc1 (stereo not drawn)	6%	.	.	.	.
CNC(=O)[C@@H]1O[C@@H](n2cnc3c(NCc4ccc(N)cc4)ncnc32)[C@@H](O)[C@H]1O	-4%	1%	6%	-4%	2%
COc1cccc(OC)c1OCCNC[C@@H]1CSc2ccccc2O1	23%	-2%	-4%	5%	0%
Cc1nc2nc(-c3ccco3)[nH]n2c(=O)c1Cc1ccccc1	12%[2.29 µM]	-23%	16µM*	-12%	?
CCOC(=O)c1c(C)oc2c1c(C(c1cccnc1)N1CCN(C)CC1)c(O)c1ccccc12 (stereo not drawn)	7%	0%	-30%	23%	0%
O=C1S/C(=C/c2ccc(N3CCOCC3)o2)C(=O)N1Cc1ccc(F)cc1	1.3µM*	.	.	.	.
N#Cc1c(Sc2ncc(C(F)(F)F)cc2Cl)nsc1C/C=N\OCc1ccccc1Br	13µM*	.	.	.	.
O=c1ccc2ccc(O)c(O)c2o1	?	1%	25µM*	3%	2%
O=C(N/N=C1/C[C@@H](O)[C@@H](O)[C@@H]2[C@@H]3C(=O)N(C4CCCCC4)C(=O)[C@H]3CC[C@@H]12)OCc1ccccc1	.	-1%[11.5 µM]	1%[11.4 µM]	.	-1%[11.5 µM]
CC(=O)NCCNc1ncncc1-c1ccc(N(C)C)cc1	-8%	-3%	13µM*	-16%	-1%
COC(=O)C1=C(C)NC(C)=C(C(=O)OCCN(C)Cc2ccccc2)[C@@H]1c1cccc([N+](=O)[O-])c1	28%	-1%	-13%	6%	0%
Cc1cccc2cc3c(nc12)SC(=NCC1CCCO1)N(Cc1ccco1)C3 (stereo not drawn)	-13%	-19%	10µM*	.	-13%
COc1cc2ccc(=O)oc2cc1O	0%	?	1%[25.6 µM]	-2%	.
O=C1C[C@H]2OCC=C3CN4CC[C@@]5(C(=O)O)[C@H](N1)[C@H]2[C@H]3C[C@H]45	-3%[11.4 µM]	0%[11.5 µM]	10%[11.4 µM]	.	-4%[11.5 µM]
CO[C@@H]1COC(=O)C/C=C\[C@H](C)[C@H](OC)COC(=O)[C@H](C)NC(=O)C/C=C\[C@H]1C	.	0%[11.5 µM]	1%[11.4 µM]	.	-1%[11.5 µM]
CCOC(=O)c1c2c(c(=S)n(-c3ccccc3)c1N)CCC2	-15%	.	.	.	.
COc1ccc2c3c(cccc13)N(C)N=C2C	2.5µM*	.	.	.	.
Cc1cccc(Nc2ncc3c(n2)CC(c2ccco2)CC3=O)c1 (stereo not drawn)	3%	-3%	-4%	16%	-5%
CCN1C(=O)[C@H]2[C@H]3[C@H](O)[C@H](O)C/C(=N/OC[C@@H](O)COCc4ccco4)[C@@H]3CC[C@@H]2C1=O	.	1%[11.5 µM]	18%[11.4 µM]	.	-2%[11.5 µM]
CC(=O)N1CCC2(CCCN(Cc3nccs3)C2)CC1	-2%	-1%	-2%	-1%	-1%
SMILES	ALOX15B inhib	Casp7 inh	15-hLO inh	USP2a inhib	Casp1 inh
O=C(c1ccncc1)N1CCC2(CCCN(Cc3nccs3)C2)CC1	21%	-2%	0.2µM*	4%	-2%
Cc1cc(C)c(/C=C2/C(=O)Nc3ccccc32)[nH]1	?	1%	?	4%	-4%
Oc1ccc([C@@H]2CNCc3sccc32)cc1O	?	0%	?	-3%	-1%
Cc1ccc2nc3c(cc2c1)CN(Cc1ccco1)C(=NCC1CCCO1)S3 (stereo not drawn)	-20%	-2%	-29%	20%	-6%
O=C(NCCO)c1ccc(-n2c(=O)c(=O)[nH]c3ccccc32)cc1	.	-1%	4%	.	-2%
Cc1cc(Nc2cccc(F)c2)nc(-c2ccccc2O)n1	9%	-14%	10µM*	-24%	-19%
N#CC1=C(N)SC(N)=C(C#N)C1c1ccc(C(F)(F)F)cc1	13µM*	-5%	?	4%	-14%
Cc1cc(C)cc(N(CC(=O)O)S(=O)(=O)c2cccnc2)c1	.	3%	-1%	.	-3%
c1ccc(N2CCN(c3nc4ccccc4n4cnnc34)CC2)cc1	-8%	.	.	.	.
O=C(Nc1ccccc1)c1nnsc1S(=O)c1ccc(Cl)cc1 (stereo not drawn)	1.3µM*	.	.	.	.
CCOc1ccccc1C1C(C#N)=C(N)SC(N)=C1C#N	-27%	-8%	?	-3%	-13%
O=C(CSc1nc2scc(-c3ccco3)c2c(=O)n1-c1ccccc1)N1CCOCC1	-10%	-27%	1.6µM*	33%	-7%
c1cncc(-c2cncnc2NC2CCNCC2)c1	4%	-1%	32µM*	60%	2%
N=c1c(C(=O)NCc2ccco2)cc2c(=O)n3ccccc3nc2n1CCc1ccccc1	-19%	?	13µM*	39%	.
CC(C)=CCCC(C)N(C=O)C(C)CCC=C(C)C (stereo not drawn)	.	0%	7.9µM*	-14%	0%
N#C/C(=C/c1ccc(N2CCOCC2)o1)c1ccc(Cl)cc1	10µM*	.	.	.	.
NS(=O)(=O)c1ccc(NC(=O)CCC2CCCCC2)cc1	-5%	-4%	-9%	.	2%
Cc1ccc(C)c2nc(N3CCCC3)c(C#N)cc12	10%	?	13µM*	104%	.
CC(=O)N1c2ccccc2NC2=C(C(=O)CCC2)C1c1cccnc1 (stereo not drawn)	-8%	0%	3%	1.6µM*	-1%
CN1CCN(c2ncc3nc(-c4cc(F)cc(F)c4)c(=O)n(CCC#N)c3n2)CC1	20µM*	?	49%	187%	.
COc1cccc([C@@H]2Oc3ccc(OC)cc3/C(=N/OC[C@@H](O)COCc3ccco3)[C@@H]2O)c1	.	-1%[11.5 µM]	3%[11.4 µM]	.	-2%[11.5 µM]
C[C@@H](CNC1CCCCC1)OC(=O)c1ccccc1	20%[25.6 µM]	1%[25.7 µM]	4%[25.6 µM]	-3%[17.1 µM]	-1%[25.7 µM]
C/C=C/OC(=O)NC(c1ccccc1)[C@]1(C(C)=O)CCCC1=O (stereo partly drawn)	.	1%[11.5 µM]	-4%[11.4 µM]	.	2%[11.5 µM]
CC(=O)C1=C(C)NC(SCC(=O)c2ccccc2)=C(C#N)C1CC(C)C (stereo not drawn)	?	-5%	4µM*	12%	-4%
